Data: PubChem BioAssay (NCI)
This is part of a sample that, as a whole, favours compounds with a hit. Of some 83,000 tested, about 20% had one in any assay.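 Growth was measured after 48 h exposure to one concentration of compound in 96-well plates. Values under 10 count as active.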 Unmarked numbers belong to inactive results. Calls of active or inactive are those of the source.

How the values were obtained:
Assay in all cases: NCI-60 one-dose screen, 48 h (100 = growth as untreated, 0 = no growth, -100 = all killed)
Conditions in all cases: 10 µM unless noted
NCI-H23 lung = test system: NCI-H23 lung
NCI-H226 lung = test system: NCI-H226 lung
NCI-H322M lung = test system: NCI-H322M lung
HOP-62 NSCLC = test system: HOP-62 NSCLC
NCI-H460 lung = test system: NCI-H460 lung
HOP-92 NSCLC = test system: HOP-92 NSCLC
NCI-H522 lung = test system: NCI-H522 lung
A549/ATCC NSCLC = test system: A549/ATCC NSCLC
786-0 renal = test system: 786-0 renal
COLO 205 colon = test system: COLO 205 colon
DU-145 prostate = test system: DU-145 prostate
K-562 leukemia = test system: K-562 leukemia
MALME-3M melanoma = test system: MALME-3M melanoma
MDA-MB-231 breast = test system: MDA-MB-231 breast
SF-268 CNS = test system: SF-268 CNS
SF-295 CNS = test system: SF-295 CNS
SF-539 CNS = test system: SF-539 CNS
UACC-257 melanoma = test system: UACC-257 melanoma
M14 melanoma = test system: M14 melanoma
RXF 393 renal = test system: RXF 393 renal

Row | Structure (SMILES) | growth (NCI-H23 lung) | growth (NCI-H226 lung) | growth (NCI-H322M lung) | growth (HOP-62 NSCLC) | growth (NCI-H460 lung) | growth (HOP-92 NSCLC) | growth (NCI-H522 lung) | growth (A549/ATCC NSCLC) | growth (786-0 renal) | growth (COLO 205 colon) | growth (DU-145 prostate) | growth (K-562 leukemia) | growth (MALME-3M melanoma) | growth (MDA-MB-231 breast) | growth (SF-268 CNS) | growth (SF-295 CNS) | growth (SF-539 CNS) | growth (UACC-257 melanoma) | growth (M14 melanoma) | growth (RXF 393 renal)
1 | C[n+]1c(/C=C\C=C\N2CCCCC2)sc2ccccc21 | 12.1% | 17.7% | 17.6% | -29.1% (active) | 0.479% (active) | -42.3% (active) | -49.3% (active) | -13.7% (active) | -42.4% (active) | -42.7% (active) | 23.1% | -14.4% (active) | -4.48% (active) | 17.7% | 12.9% | -10.3% (active) | 4.51% (active) | -44% (active) | 0.396% (active) | 
2 | O=C(O)c1cc(I)ccc1O | 103% | 99% | 95.7% | 100% | 108% | 121% | 111% | 93.3% | 107% | 127% | 116% | 114% | 90.3% | 110% | 111% | 105% | 97.7% | 104% | 110% | 
3 | CC(C)(C)NCCC(O)c1cc(C(F)(F)F)nc2c(C(F)(F)F)cccc12 (configuration not stated) | 95.5% | 75.2% | 76.2% | 68.3% | 44.4% | 40.2% | 76.2% | 57.5% | 80.3% | 97.7% | 73.6% | 64.5% | 102% | 55.1% | 71% |  | 75.1% | 90.1% | 84.6% | 73.3%
4 | O=C(CC(CC(=O)c1ccccc1)c1ccccn1)c1ccccc1 | 92.9% | 95.7% | 102% | 105% | 102% | 94.7% | 95.1% | 98.5% | 113% | 101% | 110% | 92.6% | 91.5% | 92.7% | 105% |  | 106% | 105% | 103% | 111%
5 | O=S(Cc1ccccc1)/C(=C/NC(=S)Nc1ccccc1)c1ccccc1 (configuration not stated) | 89.3% | 101% | 99.7% | 94.9% | 107% | 101% | 77% | 95.9% | 110% | 101% | 104% | 106% |  | 108% | 99.2% | 114% | 99.7% | 98% | 98.5% | 116%
6 | Cn1c2ccccc2c2nnc(NCCCCO)nc21 | 84.3% | 83.9% | 99.3% | 81.6% | 100% | 84.1% | 95.3% | 92.6% | 98.8% | 103% | 103% | 99.7% | 98.3% | 99.3% | 91.1% | 113% | 92.6% | 113% | 88% | 
7 | CC(=O)NC(O)C(Cl)Cl (configuration not stated) | 91.8% | 102% | 98.4% | 95.6% | 106% | 94.9% | 94% | 102% | 112% | 98.9% | 99.2% | 84.3% | 96.7% |  | 95% | 93.6% | 90.6% | 107% | 110% | 113%
8 | O=c1cc(C(F)(F)F)[nH]c(=S)[nH]1 | 103% | 112% | 101% | 100% | 112% | 126% | 99.4% | 98.1% | 104% | 109% | 109% | 111% | 96.6% |  | 121% | 98.3% | 96.5% | 99.2% | 108% | 104%
9 | O=C(O)CC1=CCCCC1 | 98.9% | 103% | 98.7% | 98.3% | 106% | 82.8% | 101% | 98.5% | 95.2% | 108% | 102% | 102% | 90.8% | 98% | 93.4% | 95.2% | 98.4% | 100% | 95.8% | 
10 | Cc1[nH]nc(C(N)=O)c1[N+](=O)[O-] | 89.2% | 87.6% | 105% | 77.5% | 98.9% | 84.1% | 106% | 101% | 103% | 102% | 103% | 126% | 94% |  | 99.4% | 99% | 93.3% | 93.7% | 90.4% | 86.9%
11 | CC(=O)NNC(=S)/N=C\C(C(=O)c1ccccc1)=C(/O)c1ccccc1 | 90.1% | 96.2% | 94.1% | 88.2% | 110% | 100% | 86.3% | 87.3% | 99.8% | 108% | 108% | 101% |  | 89.6% | 99.2% | 108% | 101% | 102% | 103% | 97.7%
12 | O=S(=O)(c1ccc(NC(=S)NCc2cccnc2)cc1)N1CCCCC1 | 87% | 86.7% | 91.4% | 83.1% | 63% | 86.2% | 19.1% | 65.2% | 93.8% | 63% | 46.9% | 33% | 90.3% | 95.1% | 72.6% |  | 31.9% | 101% | 39.7% | 
13 | COC(=O)c1cccc([N+](=O)[O-])c1 | 96.3% | 103% | 103% | 79.4% | 108% | 95.1% | 101% | 94.9% | 104% | 112% | 105% | 120% | 102% |  | 102% | 105% | 98.5% | 95.5% | 105% | 108%
14 | Cc1[nH]n(-c2ccccc2)c(=O)c1C=NC(=S)C(N)=S | 98.1% | 99.7% | 110% | 104% | 107% | 84% | 86.2% | 93.6% | 104% | 106% | 106% | 101% |  | 98.9% | 100% | 98.4% | 106% | 97.7% | 103% | 106%
15 | Ic1cccs1 | 97.7% | 107% | 105% | 99% | 108% | 121% | 97.5% | 98% | 105% | 117% | 107% | 102% | 94.6% |  | 99.3% | 95.9% | 101% | 99.5% | 104% | 119%
16 | O=[N+]([O-])c1ccc2[nH]c(=S)n(/C=C(/c3ccc(Cl)cc3Cl)S(=O)(=O)Cc3ccc(Cl)cc3Cl)c2c1 | 96.2% | 106% | 100% | 90.3% | 108% | 112% | 88.6% | 83.3% | 94.6% | 99% | 102% | 102% |  | 96.2% | 97% | 97.4% | 99.6% | 86.5% | 93.6% | 109%
17 | O=C1C=CC(=O)C2=C1CCCC2 | 86.4% | 79.6% | 92% | 92.4% | 95.9% | 135% | 94% | 95.8% | 107% | 110% | 101% | 46.3% | 91.9% |  | 93.7% | 104% | 104% | 95.6% | 96.4% | 103%
